Potency data for 40 molecules are collected here from PubChem BioAssay (Tox21).

“And” between values parts separate entries of the source, which are not always exact repeats. Identical values can stand only once. Results filed as inconclusive are left out. Where a call stands in place of a potency, no number is given. A structure can be active in one record and inactive in another. The source made the active and inactive calls. Calls come from the whole dose curve; as a rule, active = well fitted activation curve with a large enough effect in the repeat runs; inconclusive = weak or mixed curves; inactive = flat fitted curve, though single readings scatter.
Potency is the fitted concentration of half-maximal effect.

The experiment is described as follows: A CellTox Green Cytotoxicity Assay to monitor cytotoxicity in HEK293 cells - 32 hour (AID 1224881). Note: nearly all actives have a fitted effect of over 40% in size. Conditions: CellTox Green fluorescence; series mostly up to 76.8 µM. From the text:
National Center for Advancing Translational Sciences [NCATS]
NIH Chemical Genomics Center [NCGC]
U.S. Environmental Protection Agency [EPA]
National Institutes of Environmental Health Sciences [NIEHS]
National Toxicology Program [NTP]
Cell-based models are critical for drug discovery. Determining the natural cytotoxic effects resulting from test compounds is an essential research activity. A CellTox Green Cytotoxicity Assay to monitor cytotoxicity in real time of continues cell culture during 40 hours of the compound treatment was used to screen Tox21 10K library compounds in Hek293 cells. CellTox Green Cytotoxicity Assay is a nonlytic, homogeneous, biofluorescent method to measure cytotoxicity in cell culture after experimental manipulation. The assay system uses a proprietary asymmetric cyanine dye that is excluded from viable cells but preferentially stains the dead cell's DNA. […] Viable cells produce no appreciable increases in fluorescence. Therefore, the fluorescence signal produced by the binding interaction with dead cell DNA is proportional to cytotoxicity.
The mixture of Hek293 cell suspension and reagents were dispensed at 600cells/6 ul/well in 1536-well tissue culture treated black solid bottom plates using a Multidrop dispenser. After the assay plates were incubated at a 37 C/5% CO2 incubator for 5 hours, 23 nL of compounds dissolved in DMSO, positive and negative controls was transferred to the assay plate by a pintool work station. The plates were incubated at 37 C for 40 hours. The fluorescence intensity were measured at 0h, 8h, 16h, 24h, 32h and 40h time points using ViewLux plate reader during compound treatment.
As to `CCOP(=S)(OCC)SCn1c(=O)oc2cc(Cl)ccc21`, the Potency result is “inactive”.

For the molecule `N#CCCCCC#N`, the Potency result is “inactive”. With `CC(C)(c1ccccc1)c1ccc(O)cc1` the figure was 27.3 µM (active) and 24.5 µM (active); with `CC(C)(O)C(=O)Nc1ccc([N+](=O)[O-])c(C(F)(F)F)c1`, “inactive”.

Turning to `CCCCOC(=O)COC(=O)c1ccccc1C(=O)OCCCC`, the Potency entry was “inactive”.

As to `Oc1ccc(Cl)cc1Cl`, the Potency entry is “inactive”. The value for `Oc1ccc(Cl)cc1Cc1ccccc1` was 12.3 µM (active) and 22.1 µM (active) and 21.3 µM (active). Turning to `NC(=O)CN1CCCC1=O`, the Potency result is “inactive”. In the case of `CNC(=O)Oc1cccc2c1OC(C)(C)C2`, the Potency entry is “inactive”.

As for `O=[N+]([O-])c1ccc(Cl)c([N+](=O)[O-])c1`, the Potency was 19.8 µM (active) and 24.5 µM (active). The value for `Cn1c(-c2ccccc2)cc(-c2ccccc2)[n+]1C` was “inactive”; that for `CSc1nc(NC(C)C)nc(NC(C)C)n1` was “inactive”. As for `Cc1ccc([N+](=O)[O-])cc1`, the Potency result is “inactive”. Turning to `ClC(Cl)(Cl)Br`, the Potency result was “inactive”.

Consider `N#Cc1nn(-c2c(Cl)cc(C(F)(F)F)cc2Cl)c(N)c1S(=O)C(F)(F)F` (stereo not given), for which the Potency entry is “inactive”. The value for `CC(C)=CC1C(C(=O)OCc2cccc(Oc3ccccc3)c2)C1(C)C` (stereo not given) was “inactive”; that for `ClCc1ccccn1` was “inactive”. With `O=C1CCCO1` the entry was “inactive”; with `O=P(OCCCl)(OCCCl)OCCCl`, “inactive”; with `CCC(=O)Nc1ccc(Cl)c(Cl)c1`, “inactive”.

For the molecule `COC(=O)Nc1nc2ccccc2[nH]1`, the Potency entry is “inactive”. The value for `C[N+](C)(C)CC(=O)O` was “inactive”; that for `CS(=O)(=O)NC(=O)c1cc(Oc2ccc(C(F)(F)F)cc2Cl)ccc1[N+](=O)[O-]` was “inactive”; that for `CCCCCCCCCc1ccc(O)cc1` was “inactive”. With `CC1(C)C(C(=O)OC(C#N)c2cccc(Oc3ccccc3)c2)C1(C)C` (stereo not given) the entry was “inactive”. With `CNC(=O)CSP(=S)(OC)OC` the entry was “inactive”; with `CCNc1nc(Cl)nc(NC(C)(C)C#N)n1`, “inactive”. For `CN(C)c1ccccc1`, the Potency entry was “inactive”. For the molecule `OCCOCCO`, the Potency result is “inactive”. `ClCC(Cl)CCl`: the Potency entry is “inactive”.

`CC(C)(C#N)N=NC(C)(C)C#N`: the Potency entry was “inactive”. Take `[CH3][Sn]([Cl])([Cl])[Cl]`: the Potency result is “inactive”. On to `CC(C)=CC1C(C(=O)OCN2C(=O)C3=C(CCCC3)C2=O)C1(C)C` (stereo not given), for which the Potency result was “inactive”. With `Nc1ccc2ccccc2c1`, the Potency result was “inactive”.

As to `CCOP(=O)(OCC)OCC`, the Potency entry was “inactive”. With `COc1ccc(CO)cc1` the entry was “inactive”; with `COP(=S)(OC)Oc1ccc(S(=O)(=O)N(C)C)cc1`, “inactive”; with `C[C@]12CC[C@H]3[C@@H](CCC4=CC(=O)CC[C@@H]43)[C@@H]1CC[C@@H]2O`, “inactive”. With `O=C(O)c1nn(Cc2ccc(Cl)cc2Cl)c2ccccc12` the entry was “inactive”; with `C[C@]12CCC(=O)C=C1CC[C@@H]1[C@@H]2CC[C@@]2(C)[C@H]1CC[C@]2(C)O`, 44 µM (active) and inactive.
